hERG WT inh – KCNH2 (human, wildtype) channel inhibition. Q12809. activity change, % at 1.84 µM. 0.37% of 340,000 active. U2OS, BacMam KCNH2, thallium flux FluxOr; active compounds read low;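 active = maximum activity change below -70%; inconclusive = maximum activity change between -70% and -50%; inactive = maximum activity change above -50%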
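U2OS cells were transduced with wild-type KCNH2 virus (2.03 x 10^8 / mL) for 4 h at room temperature, then cultured overnight at 37 C. Thallium flux was read with FluxOr dye. Rate constants were normalized to DMSO controls.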
KCNH2 3.1 block – blocks the human KCNH2 3.1 channel isoform; 0.95% of 340,000 active; activity change, % (tested at about 1.8 µM); AID 720553; U2OS KCNH2 3.1, thallium flux FluxOr; active compounds read low;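 active = maximum activity change below -70%; inconclusive = maximum activity change from -70% to -50%; inactive = maximum activity change above -50%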;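 note: thallium influx rate constant from kinetic fluorescence after stimulation buffer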
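Thallium flux read-out: FluxOr dye with Red40 quencher in HBSS/HEPES, 45 min at RT. Rate constants from kinetic reads were normalized to positive and negative DMSO controls. Cells: U2OS virally expressing the 3.1 isoform.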
VDR inhibitor – inhibitors of human vitamin D receptor | P11473 | VDR-SRC2-3 peptide fluorescence polarization, 2 h | Potency, µM, usual class: inhibitors | 0.93% of 400,000 active | AID 504847
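Inhibition of the VDR/SRC2-3 peptide interaction is quantified by fluorescence polarization. Compounds (23 nl, pintool) incubate with the reagents for 2 hours at ambient room temperature.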
PLK1 PBD inh – blocks phosphopeptide binding to human PLK1 polo-box domain | P53350 | Plk1 PBD binding of FITC phosphopeptide, fluorescence polarization | Potency, µM, usual class: inhibitors | 2.8% of 360,000 active; note: series mostly up to about 57 µM; nearly all actives have a fitted effect of over 65% in size
CBFb RUNX1 block – blocks binding between human CBF-beta and RUNX1. AlphaScreen CBFb-His/RUNX1-biotin binding, biochemical. 230,000 tested, under 10 active. Potency, µM (highest dose often 59.8 µM), most hits filed as inhibitors
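AlphaScreen binding: CBFb-His and RUNX1-biotin (30 nM each) preincubated 20 min, compound added for 15 min, then nickel and streptavidin beads for 90 min, all at room temperature. Disruption of the interaction by any mechanism counts as activity.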
MBNL1 CUG block – inhibitors of human MBNL1 binding to CUG repeat RNA; Q9NR56; TR-FRET MBNL1-His/biotin-(CUG)12 binding, 665/545 ratio; Potency, µM (highest dose often 57.5 µM), most hits filed as inhibitors; 0.036% of 280,000 active; active = well fitted inhibition curve with a large enough effect in the signal ratio, with a control signal flat, not every such curve was filed as active; inconclusive = small, poorly fitted or top-dose-only effect, or effect the other way, or a change in a side signal; inactive = no such curve, though single readings can be large or run the other way; the % refers to the signal ratio
Target sequence (Q9NR56 whole entry, looked up): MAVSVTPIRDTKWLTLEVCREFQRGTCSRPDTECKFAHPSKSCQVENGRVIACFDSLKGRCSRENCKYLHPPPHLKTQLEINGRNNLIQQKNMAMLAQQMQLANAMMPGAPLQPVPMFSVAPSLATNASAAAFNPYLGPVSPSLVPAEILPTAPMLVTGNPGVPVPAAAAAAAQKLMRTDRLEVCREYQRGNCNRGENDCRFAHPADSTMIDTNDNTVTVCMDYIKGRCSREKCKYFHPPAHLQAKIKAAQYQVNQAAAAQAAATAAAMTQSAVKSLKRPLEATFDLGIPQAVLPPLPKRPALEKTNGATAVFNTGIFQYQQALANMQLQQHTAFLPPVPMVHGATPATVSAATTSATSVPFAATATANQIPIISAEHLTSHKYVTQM
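TR-FRET between His-tagged MBNL1 and biotin-(CUG)12 RNA, detected with Tb anti-His antibody (0.055 ng/ul) and streptavidin-XL665 (5 nM), 60 min at room temperature. Compounds titrated 92 nM to 58 uM; 665/545 nm ratio normalized to buffer and complex controls.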
Hits are given with their value; i = inactive; ? = inconclusive; nt = no result given. The list is not random: actives were taken first. Their share in the collection is about 3.8%. Unless noted, calls come from the whole dose curve; as a rule, active = well fitted curve in the direction sought with a large enough effect; inconclusive = small, poorly fitted or top-dose-only effect, or another doubt; inactive = no such curve, though single readings can be large; an effect the other way counts as inactive or inconclusive.

SMILES | hERG WT inh | KCNH2 3.1 block | VDR inhibitor | PLK1 PBD inh | CBFb RUNX1 block | MBNL1 CUG block
CCC(=O)N1CCc2cc(Br)cc(S(=O)(=O)N3CCCC(C(=O)NCc4ccccc4)C3)c21 (stereo unspecified) | nt | nt | i | nt | nt | nt
O=C(O)Cc1sc(-c2ccc(Cl)cc2)nc1-c1ccccc1 | i | i | ? | 24µM | i | i
Cc1c(C(=O)Nc2c3c(nn2C(C)(C)C)CS(=O)(=O)C3)cccc1[N+](=O)[O-] | i | i | ? | 7.5µM | nt | i
Cn1c(/N=C/c2c(O)ccc3ccccc23)nc2ccccc21 | i | i | 35µM | 1.3µM | i | ?
O=C(c1cc(COc2ccc(F)cc2Cl)on1)N1CCCCCCC1 | i | i | ? | 19µM | nt | i
CCc1ccc(NC(=O)Cn2c(=O)n(CC3CCCO3)c(=O)c3cc(OC)c(OC)cc32)cc1 (stereo unspecified) | nt | nt | i | nt | nt | nt
COc1ccc(OC)c(-n2c(=S)[nH]c3c(sc(=S)n3-c3ccccc3C)c2=O)c1 | i | i | ? | ? | i | i
CC[C@H](C)[C@H](NC(=O)[C@H](Cc1ccc(O)cc1)NC(=O)[C@H](Cc1cnc[nH]1)NC(=O)[C@H](CCCNC(=N)N)NC(=O)[C@H](CC(C)C)NC(=O)[C@H](C)NC(=O)[C@H](CO)NC(=O)[C@H](Cc1ccc(O)cc1)NC(=O)[C@H](Cc1ccc(O)cc1)NC(=O)[C@H](CCCNC(=N)N)NC(=O)[C@H](C)NC(=O)[C@H](CC(C)C)NC(=O)[C@H](CC(=O)O)NC(=O)[C@H](CCC(=O)O)NC(=O)[C@H](C)NC(=O)[C@@H]1CCCN1C(=O)[C@H](C)NC(=O)[C@H](CC(=O)O)NC(=O)[C@H](CCC(=O)O)NC(=O)CNC(=O)[C@@H]1CCCN1C(=O)[C@H](CC(N)=O)NC(=O)[C@H](CC(=O)O)NC(=O)[C@@H]1CCCN1C(=O)[C@H](CCCCN)NC(=O)[C@H](CO)NC(=O)[C@@H]1CCCN1C(=O)[C@@H](N)Cc1ccc(O)cc1)C(=O)N[C@@H](CC(N)=O)C(=O)N[C@@H](CC(C)C)C(=O)N[C@H](C(=O)N[C@H](C(=O)N[C@@H](CCCNC(=N)N)C(=O)N[C@@H](CCC(N)=O)C(=O)N[C@@H](CCCNC(=N)N)C(=O)N[C@@H](Cc1ccc(O)cc1)C(N)=O)[C@@H](C)O)[C@@H](C)CC | nt | nt | i | nt | i | nt
O=C(NCCc1ccc(Cl)cc1)c1c2c(nc3ccccc13)C(=O)N(C1CCCCC1)C2 | nt | nt | i | nt | nt | nt
CC12CCC=CC1C(c1ccc(C(F)(F)F)cc1)N(Cc1ccccc1)C2=O (stereo unspecified) | nt | nt | i | nt | i | nt
C=CCn1c(SCC(=O)Nc2cc(C)on2)nc2sc3c(c2c1=O)CCCC3 | i | i | i | 27µM | i | i
Cc1ccc(NC(=O)CCS(=O)(=O)c2ccc3nc(C)sc3c2)cc1 | i | i | i | 27µM | nt | i
Cc1nc2ccccc2n1C1CCN(CC(=O)Nc2ccccc2Br)CC1 | ? | -91 | i | i | i | i
O=S1(=O)C=C(Sc2nc3cc(Cl)ccc3o2)c2ccccc21 | i | i | ? | 6.7µM | i | i
COc1ccc(CN2CCNC(=O)C2CC(=O)NC2CCC2)c(OC)c1 (stereo unspecified) | i | i | i | i | nt | i
Cc1ccc(Cn2c(C(=O)O)c(CNCc3ccc(OC(C)C)cc3)c3ccc(C)cc32)cc1 | nt | nt | i | nt | nt | nt
O=C(Nc1ccc(N2CCOCC2)c(C(=O)O)c1)c1ccco1 | nt | nt | nt | nt | i | i
O=C(O)c1csc(-c2cccc(Cl)c2)n1 | i | i | i | 27µM | i | i
O=C(C[n+]1ccccc1)c1ccc(NC(=O)c2ccccc2)cc1 | i | i | i | i | i | i
O=C(NCC1CCCO1)c1ccccc1NS(=O)(=O)c1ccc(Br)s1 (stereo unspecified) | i | i | i | 24µM | nt | nt
CCc1ccc(Nc2cc(C(=O)NCCCN3CCOCC3)c3ccccc3n2)cc1 | i | -74 | i | i | i | i
COc1cc(CNC2CCCCCC2)cc(OC)c1 | i | -87 | i | i | i | i
O=C(c1cc2sccc2n1Cc1ccc(F)cc1)N1CCN(c2nc3ccccc3s2)CC1 | i | -90.0 | i | i | i | i
O=C(CCN1CCN(C(c2ccccc2)c2ccccc2)CC1)N/N=C/c1ccc(O)cc1 | i | -80 | i | i | i | i
C=CC[C@H]1C=C[C@@H](C(C(=O)OC)C(=O)OC)CN1C(C)=O | i | i | ? | 23.8µM | nt | nt
SMILES | hERG WT inh | KCNH2 3.1 block | VDR inhibitor | PLK1 PBD inh | CBFb RUNX1 block | MBNL1 CUG block
COc1ccccc1NC(=O)CSc1n[nH]c(-c2ccco2)n1 | i | i | ? | 26.7µM | nt | nt
CCOCCCNC(=O)c1ccc2c(=O)n(CCc3ccc(OC)c(OC)c3)c(=O)[nH]c2c1 | nt | nt | i | nt | nt | nt
Cc1nc2c(C)cccc2cc1C(=O)N/N=C/c1ccc(N(C)C)cc1 | i | i | i | i | i | i
CC(=O)NNC(=O)c1sc(=S)n2c1[nH]c(=O)c1sccc12 | i | i | i | 21.2µM | i | ?
O=C(CCc1ccc(S(=O)(=O)N2CCOCC2)cc1)N/N=C/c1ccc(O)c(O)c1O | i | i | i | 11µM | ? | nt
CCCCCOc1ccc(/C=C/C(=O)Nc2sc3c(c2C(=O)OCC)CCC3)cc1OC | nt | nt | i | nt | nt | nt
O=C(Nc1ccc(N2CCOCC2)cc1N1CCOCC1)c1ccco1 | i | i | ? | 27µM | i | i
O=C(CN1C(=O)S/C(=C\c2ccc(Cl)cc2)C1=O)NC1C=CS(=O)(=O)C1 (stereo unspecified) | i | i | ? | 18.9µM | nt | i
Cc1c(N2C(=O)/C(=C/C3CC=CCC3)SC2=S)c(=O)n(-c2ccccc2)n1C (stereo unspecified) | i | i | ? | ? | i | i
CCC(=O)Nc1ccc2oc(-c3cccc(C)c3)nc2c1 | i | i | ? | 3µM | i | i
